Unmarked numbers belong to inactive results. Results filed as inconclusive are left out. Entries that show only a call come without a potency. Active and inactive are the calls of the source. Unless noted, calls follow the shape of the dose curve; as a rule, active = well fitted curve in the direction sought with a large enough effect in the repeat runs; inconclusive = weak or mixed curves; inactive = no such curve, though single readings can be large; an effect the other way counts as inactive or inconclusive.
Tests used:
[1] = qHTS assay to identify small molecule antagonists of the estrogen related receptor (ERR) signaling pathway from Tox21 library - cell viability counter screen (AID 1224834); also: nearly all actives have a fitted effect of over 30% in size
Method in brief: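 In this quantitative HTS format, ERR cells receive compounds in DMSO and are incubated for 17.5 h at 37 C. Live-cell protease activity is then detected with CellTiter-Fluor.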

[2] = target: Luciferin 4-monooxygenase (Photinus pyralis) (UniProt P08659); assay: qHTS assay to identify small molecule inhibitors of firefly luciferase (AID 1224835); also: nearly all actives have a fitted effect of over 25% in size; also: potency is read from the fitted curve at half-maximal effect
Chain of Luciferin 4-monooxygenase (Photinus pyralis) (P08659 whole entry, looked up): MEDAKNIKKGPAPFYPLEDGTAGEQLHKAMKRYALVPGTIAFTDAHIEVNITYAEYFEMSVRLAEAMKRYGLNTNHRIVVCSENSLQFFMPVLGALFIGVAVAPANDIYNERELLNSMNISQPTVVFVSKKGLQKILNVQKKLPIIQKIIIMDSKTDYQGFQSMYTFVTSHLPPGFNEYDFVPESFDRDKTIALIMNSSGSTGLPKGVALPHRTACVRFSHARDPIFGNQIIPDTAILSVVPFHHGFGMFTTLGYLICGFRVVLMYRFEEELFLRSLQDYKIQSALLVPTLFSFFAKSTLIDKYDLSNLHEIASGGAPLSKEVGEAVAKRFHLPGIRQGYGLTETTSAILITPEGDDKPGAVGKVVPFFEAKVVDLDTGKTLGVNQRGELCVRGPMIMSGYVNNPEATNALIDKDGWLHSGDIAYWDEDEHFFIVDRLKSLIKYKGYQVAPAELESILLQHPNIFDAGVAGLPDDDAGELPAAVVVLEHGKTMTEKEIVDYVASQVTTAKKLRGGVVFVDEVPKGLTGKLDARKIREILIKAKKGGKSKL
Method in brief: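 Quantitative HTS format; KM concentrations of both substrates. Purified P. pyralis FLuc activity quantified from luminescence images.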

[3] = qHTS assay to identify small molecule agonists of the constitutive androstane receptor (CAR) signaling pathway - cell viability counter screen (AID 1224836); also: nearly all actives have a fitted effect of over 45% in size
Method in brief: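 Compound titrations (15 concentrations) went onto HepG2-CYP2B6-hCAR cells 4 h after seeding, alongside PK11195 at a final 0.75 uM; a 23 h, 37 C/5% CO2 incubation preceded CellTiter-Fluor viability measurement.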

[4] = qHTS assay to identify small molecule antagonists of the constitutive androstane receptor (CAR) signaling pathway - cell viability counter screen (AID 1224837); also: nearly all actives have a fitted effect of over 45% in size
Method in brief: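 In quantitative HTS format, compounds at 15 concentrations were applied to HepG2 cells double-transfected with hCAR and CYP2B6-2.2kb under 50 nM CITCO stimulation; live-cell protease activity was read after 23 hr via CellTiter-Fluor.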

[5] = qHTS assay to identify small molecule antagonists of the estrogen related receptor signaling pathway with the pleiotropic PPARgamma coactivator (PGC) from Tox21 10K library - cell viability counter screen (AID 1224840; active = well fitted cell-killing curve with a large enough effect in the repeat runs, not every such curve was filed as active; also: nearly all actives have a fitted effect of over 40% in size)
Method in brief: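 Viability counter screen, PGC/ERR cells: 17.5 h compound exposure at 37 C, CellTiter-Fluor fluorescence endpoint.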

[6] = target: Thyrotropin receptor (Homo sapiens) (UniProt P16473); assay: qHTS assay to identify small molecule agonists of the thyroid stimulating hormone receptor (TSHR) signaling pathway (AID 1224843; calls by dose curve; also: nearly all actives have a fitted effect of over 45% in size)
Chain of Thyrotropin receptor (Homo sapiens) (P16473 whole entry, looked up): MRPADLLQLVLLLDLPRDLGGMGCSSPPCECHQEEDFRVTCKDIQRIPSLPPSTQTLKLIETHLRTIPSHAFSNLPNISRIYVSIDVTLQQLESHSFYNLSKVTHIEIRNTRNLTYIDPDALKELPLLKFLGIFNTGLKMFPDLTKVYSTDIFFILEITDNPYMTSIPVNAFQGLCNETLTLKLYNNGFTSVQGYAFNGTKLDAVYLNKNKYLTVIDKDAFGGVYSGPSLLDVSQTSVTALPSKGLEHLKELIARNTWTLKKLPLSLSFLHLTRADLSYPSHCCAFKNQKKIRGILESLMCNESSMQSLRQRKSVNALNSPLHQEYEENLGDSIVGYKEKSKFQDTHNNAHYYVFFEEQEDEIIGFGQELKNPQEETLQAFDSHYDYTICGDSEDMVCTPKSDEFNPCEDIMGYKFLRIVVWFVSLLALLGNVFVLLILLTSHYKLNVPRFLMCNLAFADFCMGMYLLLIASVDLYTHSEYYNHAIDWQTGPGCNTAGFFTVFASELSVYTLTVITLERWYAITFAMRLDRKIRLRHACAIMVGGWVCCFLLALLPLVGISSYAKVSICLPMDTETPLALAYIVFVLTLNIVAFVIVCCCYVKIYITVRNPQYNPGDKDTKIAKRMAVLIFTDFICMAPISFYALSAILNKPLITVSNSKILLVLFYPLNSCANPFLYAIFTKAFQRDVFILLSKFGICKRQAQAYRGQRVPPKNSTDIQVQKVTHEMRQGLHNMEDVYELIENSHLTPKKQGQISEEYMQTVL
Method in brief: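 Compounds are titrated over 15 concentrations, in triplicate, onto TSHR-HEK293 cells seeded at 800/well. Plates sit 30 min at room temperature before cAMP-d2 and anti-cAMP cryptate are added; signal is read after a further hour.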

[7] = qHTS assay to identify small molecule agonists of the hypoxia (HIF-1) signaling pathway - cell viability counter screen (AID 1224844; calls by dose curve; also: nearly all actives have a fitted effect of over 50% in size)
Method in brief: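 Same wells as the HIF-1 reporter screen; ME-180 cells carrying HRE-bla, 17 hr treatment at 37C; CellTiter-Glo luminescence read after 30 min at room temperature.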

[8] = qHTS assay to identify small molecule agonists of H2AX (AID 1224845; active = well fitted activation curve with a large enough effect in the signal ratio in the repeat runs, not every such curve was filed as active; the % refers to the signal ratio)
Method in brief: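 Wild-type CHO-K1 cells plated overnight, then exposed 3 hr at 37C to compounds at 15 concentrations (0.76% DMSO). Lysed, then HTRF anti-pH2AX(S139)-cryptate/anti-H2AX-d2 detection after 24 hr at room temperature; emissions 665 and 620 nm.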

[9] = qHTS assay to identify small molecule agonists of the hypoxia (HIF-1) signaling pathway (AID 1224846; active = well fitted activation curve with a large enough effect in the signal ratio in the repeat runs, not every such curve was filed as active; the % refers to the signal ratio)
Method in brief: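 In ME-180 cells bearing an HRE-bla construct, 17 h treatment with DMSO-dissolved compounds at 37C was followed by CCF4-AM loading to quantify reporter induction.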

[10] = qHTS assay to identify small molecule agonists of H2AX - cell viability counter screen (AID 1224847; calls by dose curve; also: top concentration of the series differs between compounds; nearly all actives have a fitted effect of over 30% in size)
Method in brief: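 Read-out: CellTiter-Glo luminescence, 30 min RT. Cells: wild-type CHO-K1, 1000/well, 10% FBS, plated overnight at 37C. Treatment: 15 concentrations, 3 hr, 37C, 0.76% DMSO.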

[11] = qHTS RealTime-Glo MT Cell Viability Assay in HepG2 cells - 24 hour (AID 1224867); also: nearly all actives have a fitted effect of over 50% in size
Method in brief: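 Cell number in HepG2 cultures estimated from NanoLuc luminescence generated by metabolic reduction of a prosubstrate by living cells. The homogeneous, nonlytic format allowed repeated reads at 0, 8, 16, 24, 32 and 40 h of compound exposure.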

[12] = qHTS RealTime-Glo MT Cell Viability Assay in HEK293 cells - 32 hour (AID 1224868); also: nearly all actives have a fitted effect of over 50% in size; also: potency is read from the fitted curve at half-maximal effect
Method in brief: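 Homogeneous bioluminescent viability format in HEK293 cells (600 cells/well). Following 5 h at 37 C/5% CO2, 23 nL compound was pintooled; the signal was measured repeatedly during 40 h incubation.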

[13] = A CellTox Green Cytotoxicity Assay to monitor cytotoxicity in HEK293 cells - 0 hour (AID 1224869); also: nearly all actives have a fitted effect of over 50% in size
Method in brief: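 Homogeneous no-lysis format: HEK293 cell suspension mixed with CellTox Green reagent, seeded, incubated 5 h at 37 C/5% CO2, then dosed by pintool with compound in DMSO.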

[14] = qHTS assay to identify small molecule agonists of the estrogen related receptor signaling pathway with the pleiotropic PPARgamma coactivator (PGC) from Tox21 10K library (AID 1224842); also: nearly all actives have a fitted effect of over 15% in size
Method in brief: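 PGC/ERR reporter cells (NTP line) were seeded 2,000 per well, rested 6 h at 37 C/5% CO2, then pin-dosed with compounds in DMSO for 18 h at 37 C; luciferase read by One-Glo luminescence after 30 min at room temperature.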

[15] = qHTS assay to identify small molecule agonists of the estrogen related receptor (ERR) signaling pathway from Tox21 library (AID 1224849; calls by dose curve; also: nearly all actives have a fitted effect of over 15% in size); details: ERR reporter cell line, ONE-Glo luciferase, 18 h; at 92.4 µM (top of the series) unless noted
Method in brief: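 Reporter cells (ERR, NTP source) treated with Tox21 10K compounds 18 h, 37 C. Readout: ONE-Glo luminescence, 30 min RT.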

[16] = target: Nuclear receptor subfamily 1 group I member 3 (Homo sapiens) (UniProt Q14994); assay: qHTS assay to identify small molecule agonists of the constitutive androstane receptor (CAR) signaling pathway (AID 1224839); also: nearly all actives have a fitted effect of over 15% in size; also: potency is read from the fitted curve at half-maximal effect;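 as to activation: HepG2 cells stably carrying human CAR and a CYP2B6 luciferase reporter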
Chain of Nuclear receptor subfamily 1 group I member 3 (Homo sapiens) (Q14994 whole entry, looked up): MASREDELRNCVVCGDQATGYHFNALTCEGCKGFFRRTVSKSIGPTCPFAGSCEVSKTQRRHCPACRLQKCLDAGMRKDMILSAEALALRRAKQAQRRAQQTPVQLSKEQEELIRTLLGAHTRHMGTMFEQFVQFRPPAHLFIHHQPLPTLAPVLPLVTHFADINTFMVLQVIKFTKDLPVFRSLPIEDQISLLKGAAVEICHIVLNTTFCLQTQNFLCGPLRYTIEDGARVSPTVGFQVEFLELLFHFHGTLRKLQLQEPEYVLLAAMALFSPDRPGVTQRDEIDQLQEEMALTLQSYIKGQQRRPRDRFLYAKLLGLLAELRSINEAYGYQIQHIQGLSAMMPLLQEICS
Method in brief: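 In this screen, CAR-driven CYP2B6 promoter activity is measured by luminescence in HepG2-CYP2B6-hCAR cells after 24 h with test compounds and 0.75 uM PK11195 (final concentration).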

[17] = qHTS assay to identify small molecule antagonists of the estrogen related receptor (ERR) signaling pathway from Tox21 library (AID 1224848); also: nearly all actives have a fitted effect of over 50% in size
Method in brief: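 First, 2,000 ERR cells per well were plated and held 6 h at 37 C/5% CO2. Next, compounds in DMSO were pinned in and left 18 h at 37 C. Finally, ONE-Glo was added and luminescence read after 30 min at room temperature.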

[18] = qHTS assay to identify small molecule antagonists of the estrogen related receptor signaling pathway with the pleiotropic PPARgamma coactivator (PGC) from Tox21 10K library (AID 1224841; call rule not given here)
Method in brief: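 In the PGC/ERR line, DMSO solutions of test chemicals are pin-delivered to 2,000 cells/well six hours after dispensing. Following eighteen hours' incubation, One-Glo reagent is added and luminescence recorded.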

Row | SMILES | Potency [1] | Potency [2] | Potency [3] | Potency [4] | Potency [5] | Potency [6] | Potency [7] | Potency [8] | outcome [9] | Potency [10] | outcome [11] | Potency [12] | Potency [13] | Potency [14] | activity change, positive = activation [15] | Potency [16] | Potency [17] | Potency [18]
1 | Cc1ccc(NC=O)c(C)c1 | inactive | inactive | inactive | inactive | inactive | inactive | inactive | inactive | inactive | inactive | inactive | inactive | inactive | – | – | – | – | –
2 | Cc1ccc2c(Cl)cc(Cl)c(O)c2n1 | inactive | inactive | inactive | inactive | inactive | inactive | inactive | inactive | inactive | inactive | inactive | inactive | inactive | – | – | – | – | –
3 | CC(C)=CCC[C@H](C)CCO | inactive | inactive | inactive | inactive | inactive | inactive | inactive | inactive | inactive | inactive | inactive | inactive | inactive | – | – | – | – | –
4 | Clc1nc2ccccc2nc1Cl | inactive | inactive | inactive | inactive | inactive | inactive | inactive | inactive | inactive | inactive | inactive | – | inactive | – | – | – | – | –
5 | N#CCCCC(C#N)CCC#N (configuration not stated) | inactive | inactive | inactive | inactive | inactive | inactive | inactive | inactive | inactive | inactive | inactive | – | inactive | inactive | 0.869% | – | – | –
6 | SCCOCCOCCS | inactive | inactive | inactive | inactive | – | – | inactive | – | inactive | inactive | inactive | inactive | inactive | – | – | inactive | – | –
7 | CCCCOC(=O)C(C)Oc1ccc(Oc2ccc(C(F)(F)F)cn2)cc1 (configuration not stated) | inactive | inactive | inactive | inactive | inactive | – | inactive | inactive | inactive | inactive | inactive | inactive | inactive | – | – | inactive | – | –
8 | CC(O)CN (configuration not stated) | inactive | inactive | inactive | inactive | inactive | inactive | inactive | inactive | inactive | inactive | inactive | inactive | inactive | inactive | 0.61% | – | inactive | –
9 | CCCCCC1CCC(=O)O1 (configuration not stated) | inactive | inactive | inactive | inactive | inactive | inactive | inactive | inactive | inactive | inactive | inactive | inactive | inactive | inactive | 4.33% | – | – | –
10 | C[C@H]1C[C@H]2[C@@H]3CCC4=CC(=O)C=C[C@]4(C)[C@@]3(F)[C@@H](O)C[C@]2(C)[C@@]1(O)C(=O)COP(=O)(O)O | inactive | inactive | inactive | inactive | inactive | inactive | inactive | inactive | inactive | inactive | inactive | inactive | inactive | – | – | – | – | –
11 | CCCC(=O)OCc1ccccc1 | inactive | inactive | inactive | inactive | inactive | inactive | inactive | inactive | inactive | inactive | inactive | inactive | inactive | inactive | 0.0767% | – | inactive | –
12 | CCCCCCCCCCCCSC#N | inactive | inactive | inactive | inactive | inactive | inactive | inactive | inactive | inactive | inactive | inactive | inactive | inactive | inactive | 0.292% | – | inactive | inactive
13 | O=C(O)c1c2ccccc2cc2ccccc12 | inactive | inactive | inactive | inactive | inactive | inactive | inactive | – | – | inactive | inactive | 43.5 µM (active) | inactive | – | – | – | – | –
14 | COc1ccc(CN(CCN(C)C)c2ncccn2)cc1 | inactive | inactive | inactive | inactive | inactive | inactive | inactive | inactive | inactive | inactive | inactive | inactive | inactive | – | – | – | – | –
15 | C/C(=C\C(C)CC(C)CC(C)C)C1CC(=O)OC1=O (configuration not stated) | inactive | 89.4 µM (active) | inactive | inactive | inactive | inactive | inactive | inactive | inactive | inactive | inactive | inactive | inactive | – | – | – | – | –
16 | CC(=O)Nc1ccn(C2COC(COC(=O)c3ccccc3)O2)c(=O)n1 (configuration not stated) | inactive | inactive | inactive | inactive | – | inactive | inactive | inactive | inactive | inactive | inactive | inactive | inactive | inactive | -13.3% [at 42.5 µM] | inactive | – | –
17 | Cc1cccc(C)c1NC(=O)CN1CCCC1 | inactive | inactive | inactive | inactive | inactive | inactive | inactive | inactive | inactive | inactive | inactive | inactive | inactive | – | – | – | – | –
18 | O=c1c2ccccc2oc2ccccc12 | inactive | 20 µM (active) | inactive | inactive | inactive | – | inactive | inactive | inactive | inactive | inactive | inactive | inactive | – | – | 24.3 µM (active) | – | –
19 | COc1ccc(/C=C/S(=O)(=O)NC(=O)c2ccc(C)cc2Cl)cc1 | inactive | 79.6 µM (active) | inactive | inactive | inactive | inactive | – | inactive | inactive | inactive | inactive | inactive | inactive | – | – | – | – | –
20 | CCC[Si](OC)(OC)OC | inactive | inactive | inactive | inactive | inactive | inactive | inactive | inactive | inactive | inactive | inactive | inactive | inactive | inactive | -6.41% | – | inactive | –
